# About 410 (23%) of roughly 1,800 compounds were called active. How the calls were made is not given here. The list is a sample of the results. Measured potencies and affinities stand elsewhere.
# Experiment: viability of Vero cells under compound – cytotoxicity control for flavivirus capping enzyme inhibitors (AID 588742)
# Conditions: cytotoxicity counter-screen; series mostly up to 40 µM
row,SMILES,outcome
1,C=CCOc1ccc(/C=C2\SC(=S)N(C(C(=O)O)c3ccccc3)C2=O)cc1 (configuration not stated),inactive
2,C=CCn1c(=S)[nH]c2scc(-c3ccco3)c2c1=O,inactive
3,Cc1ccc(Cn2c(=S)[nH]c3ccc(N4CCOCC4)cc3c2=O)o1,inactive
4,O=C(O)COc1ccccc1C=NNc1ccc([N+](=O)[O-])cc1S(=O)(=O)Nc1ccc(Cl)cc1,inactive
5,Cc1ccc(NC(=S)NNc2ccc([N+](=O)[O-])cc2S(=O)(=O)Nc2ccccc2C(=O)O)cc1C,inactive
6,CC(C)COCC(O)CCC(=O)NNC(=S)Nc1ccccc1 (configuration not stated),inactive
7,Cc1ccc2ccc(C#N)cc2c1O,inactive
8,COc1ccccc1-c1cc(C(=O)Nc2sc3c(c2C#N)CCC(C)C3)c2ccccc2n1 (configuration not stated),inactive
9,COc1cc(C(c2c(C(=O)O)[nH]c3ccccc23)c2c(C(=O)O)[nH]c3ccccc23)ccc1OCc1ccccc1,inactive
10,COc1cc(/C=C2\C(=N)N3N=C(N4CCOCC4)SC3=NC2=O)ccc1OC(=O)c1ccccc1,inactive
11,Cc1cccc(N2C(=O)C(Cl)=C(N3CCOCC3)C2=O)c1,inactive
12,COc1ccc(C2C=C(c3ccc(Br)cc3)Nc3nc(N4C(=O)CCC4=O)nn32)cc1 (configuration not stated),inactive
13,Cc1ccc(S(=O)(=O)Nc2ccc3ccccc3c2[N+](=O)[O-])cc1,inactive
14,Cc1ccc(C)c(S(=O)(=O)Nc2ccc(O)c3ccccc23)c1,inactive
15,O=C(O)c1ccc(N/N=C/c2cn(Cc3ccccc3F)c3ccccc23)cc1,inactive
16,CC(/C=C1\SC(=S)N(NS(=O)(=O)c2ccc(C)cc2)C1=O)=C\c1ccccc1,inactive
17,Cc1nc2ccc(NC(=O)c3cc([N+](=O)[O-])cc([N+](=O)[O-])c3Cl)cc2s1,inactive
18,Cc1cc([N+](=O)[O-])c(C)cc1-c1ccc(/C=N/NC(=O)c2cccnc2)o1,inactive
19,CN(C)c1c([N+](=O)[O-])cc(N2C(=O)C=CC2=O)cc1[N+](=O)[O-],inactive
20,CCOc1ccc(/C=C2\SC(=S)N(NS(=O)(=O)c3ccccc3)C2=O)cc1OC,inactive
21,O=C(CCN1C(=O)S/C(=C/c2ccccc2)C1=O)Nc1ccc(O)c(C(=O)O)c1,inactive

row,SMILES,outcome
1,COc1ccc(OC)c(-n2c(-c3ccc(O)cc3O)n[nH]c2=S)c1,inactive
2,Cc1sc(NC(=O)C2CCCCC2C(=O)O)c(C(N)=O)c1-c1ccc(C(C)C)cc1 (configuration not stated),inactive
3,COC(=O)c1sc(-c2ccc(C(C)(C)C)cc2)cc1NC(=O)c1ccccc1C(=O)O,inactive
4,Cc1sc(NC(=O)C2CCCCC2C(=O)O)c(C(N)=O)c1-c1ccc(C(C)(C)C)cc1 (configuration not stated),inactive
5,O=C(O)CN1C(=O)/C(=C\c2cc(Br)ccc2OCc2ccccc2Cl)SC1=S,inactive
6,Oc1cc(CNCc2ccccc2)c(O)cc1CNCc1ccccc1,inactive
7,O=C(O)CN1C(=O)/C(=C\c2cccc(OCc3ccc(Cl)cc3)c2)SC1=S,inactive
8,O=[N+]([O-])c1ccc(N/N=C2/CCCCC2c2ccccn2)c([N+](=O)[O-])c1 (configuration not stated),inactive
9,CCCc1nc2nc(C)c(NS(=O)(=O)c3ccc(C4CCCCC4)cc3)c(=O)n2[nH]1,inactive
10,COc1ccc(OC)c(N2C(=O)C(Cl)=C(N3CCOCC3)C2=O)c1,inactive
11,COc1ccc(Cl)cc1/C=C1/C(=O)ON=C1C,inactive
12,CN1c2ccccc2C(C)(C)C12C=Nc1c(ccc3ccccc13)O2 (configuration not stated),inactive
13,O=C(COC(=O)c1ccc(NS(=O)(=O)c2cccs2)cc1O)NC1CCCCC1,inactive
14,O=C1CCCc2cc(S(=O)(=O)N3CCC(C(=O)NCc4ccccc4)CC3)ccc2N1,inactive
15,COC/C=C/C1=CC2=CC(=O)C(C)(OC(=O)c3cnc4ccccc4n3)C(=O)C2=CN1C1CC1 (configuration not stated),inactive
16,C=CCN1C=C2C(=O)C(C)(OC(=O)c3cnc4ccccc4n3)C(=O)C=C2C=C1/C=C/COC (configuration not stated),inactive
17,CCc1ccccc1N1C(=O)C(Cl)=C(N2CCOCC2)C1=O,inactive
18,Cc1ccccc1N1C(=O)C(Cl)=C(N2CCOCC2)C1=O,inactive
19,Cc1ccc(Nc2cc(C)c(O)c(C)c2)cc1,inactive
20,Cc1ccc(S(=O)(=O)Nc2nc3ccccc3nc2NCc2ccco2)cc1,inactive
21,CC(C)C[C@H]1CN=C(Nc2ccccc2)N1CC(C)C,inactive

row,SMILES,outcome
1,Cc1ccc(OCC(=O)c2ccc(Cl)s2)c([N+](=O)[O-])n1,inactive
2,CCOc1ccc2c(c1)C(C)=CC(C)(C)N2C(=O)Nc1ccccc1,inactive
3,CN1C(=O)/C(=C/c2cccc([N+](=O)[O-])c2)C(=O)N1c1ccccc1,inactive
4,O=c1[nH]c(/C=C/c2cccc([N+](=O)[O-])c2)c([N+](=O)[O-])c(=O)[nH]1,inactive
5,Cc1cc(C)cc(NC(=S)N(Cc2ccc(Cl)cc2)Cc2ccc(C(=O)O)cc2)c1,inactive
6,CSC1=C(C#N)C(=O)NC(c2ccccc2O)S1 (configuration not stated),inactive
7,Cc1ccc(OCc2ccc(C(=O)Nc3nccs3)o2)cc1C,inactive
8,CCn1c(C)[n+](CCCS(=O)(=O)[O-])c2cc(Cl)c(Cl)cc21,inactive
9,O=S(=O)(O)c1cccc2cccc(Nc3ccccc3)c12,inactive
10,COc1ccc(/C=C2/SC(=S)N(NS(=O)(=O)c3ccc(C)cc3)C2=O)cc1,inactive
11,CCC(COC)Oc1cc(NCc2ccccc2)c2ncn(C(C)C)c2c1 (configuration not stated),inactive
12,CCCCC1=CC2=C(c3ccco3)C(=O)C(C)(OC(=O)c3ccc(OC)cc3)C(=O)C2=CN1CC1CC1 (configuration not stated),inactive
13,Cc1[nH]n(-c2ccccc2)c(=O)c1C(c1cccc([N+](=O)[O-])c1)c1c(C)[nH]n(-c2ccccc2)c1=O,inactive
14,Cc1cc(SCC(=O)c2cccc([N+](=O)[O-])c2)nc(=O)[nH]1,inactive
15,O=c1nc(/C=C/c2cc([N+](=O)[O-])ccc2Cl)cc(C(F)(F)F)[nH]1,inactive
16,Cc1ccc(S(=O)(=O)NN2C(=O)/C(=C/c3cccs3)SC2=S)cc1,inactive
17,CC1=NN(c2ccccc2)C(=O)C1=Cc1ccccc1,inactive
18,COc1cc(NC(=O)c2ccco2)c(OC)cc1NC(=O)CCC(=O)Nc1cc(C)ccc1C,inactive
19,COc1cc(/C=C2/SC(=S)N(CC(=O)O)C2=O)ccc1OCC(=O)Nc1ccc(C)c(C)c1,inactive
20,CCOC(=O)/C(=C\c1cn(C)c2ccccc12)[N+](=O)[O-],inactive
